Results reported in the supplement of paper PMC6555819.

test system: RARb homodimer (NR concentration 270 nM); experiment: PBM binding z-score (relative to random genomic background probes); higher = stronger binding; sequences stand for … in GC…GCGATTGACAGCGTAGAATGAAGG
In short: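 Regression normalization was applied to scanned fluorescence from custom Agilent 4×180K protein-binding microarrays. Before scanning, arrays were incubated 1 h with ligand-free nuclear receptor dimers, and binding was detected with antibodies against each partner (one per run). Binding z-scores use the random background probes as reference.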

Sequence	PBM binding z-score
CCAGACAGGTGAGAAGGTCACTCAGCCTCGATTA	4.12
ATAGGTAGGTTATCGGGTCATTCAGTTTGCGCAT	3.33
CCCTACGGGTCAAGGTTATAGCACGGGTGGTACG	3.5
ATCGAAATGTCGACGAGGTGAGTATACACCGTTT	0.224
ATACCAAGGTGATCGTGAGGTCGTTGAGACTAAC	1.66
CCGACTGGGGCAAAGGTTAGCATACTCAGTACGA	1.56
CCTTACGGGTCACTGACAGGGTATAGCATTTGGA	2.82
CGTCTAAGGTCAATGCTAGGTCAGTGAAAGCATT	5.09
ATCGAAAGGTCGTGAGGTGAGTATGCAGAAAGGC	3.26
CCTGCTAGGTCATGATCAGCTAATCTACAGTATG	2.57
ATCTCTAGGTCACAAGTTCAGTGAAAGAGAGGAC	4.24
TAGCCTAGGTCATTCATGGGCCAGTATAGAAAGC	2.52
AGAACGAGTGCACGCTGAGTTGATAGCAGAGTAG	-0.576
TCTTGTAAATCAGCAGGTTAAGAAAGCTGGCCAA	-0.0241
GCTAGCAGACCATTTGGGTCACTCAATGACGGGC	1.42
CGTCAAAGTTCAAGGTAACGTAGCAGAAAGCAGC	3.85
GCTAGTTGGCCAGTAAAAGGTCACACACCGGTCG	5.19
TAGCCTAGGTCATGCGGGCAAGTATAGTGTCGGC	3.16
ATATGTAGGTTAAGGGTCATCCAGGTTGGTTCGC	4.18
CCTACTGGGCCAAAAAGGTCATTGCTGCCGATAA	4.46

Sequence	PBM binding z-score
GCTAGTTGGTCAGTAAAAGGTCACACGCCGGTCG	5.37
GCTCGGAGGACATGGTCAGAGCTTTGTCCGTAGA	0.143
TCATATAGGTAAAATGTGAAAGTCGGTGTGGTAA	-0.199
CTCGAAAGTTCGTGCTCAGGTGAGTATACCAAAC	1.55
CGTCAAAGTTCAACTAAGGAAACGTAAAGCACGC	3.66
AGGATGAGGTTAAGATCAGGGAAACAGAATACAT	1.48
CCTATTAGTTGACCATCAGGGCAACCGAAGCTCG	1.35
CCGAGTAGGTTATGAGGCATTCAGGCAACGGTGA	0.133
TGAATGAGGTTATAAGATCAGGTAACGTTGCAAA	0.391
TAGCCTAGGTCATGGACCAGTATACCACGCGAAC	2.8
GCTAGCAGGCCATTTGGGTCACTCGATGACGGGC	1.9
ACTAGTTTGTCAGCTGAGGTCACACACAATTCGG	3.94
TCTAGCAGGCCAGAGGGTCCCTCAAGAGGTACGG	-0.677
GCTATTAGTTGAAAGGGCAACCAAATGATTCTCG	2.12
CGAACTAGGTCATGCAGGACAGTGAATACATTGA	2.8
CCTAGCAGGTCAGGGTCACTCAAGCATTTCGCTT	4.32
AGAATGAGGTTCTTAAGATCAGGGAATTGCGGTC	-0.377
TTACCAAGGTAAAGGTCGTTGATCCCTCTGTAGA	2.13
GCTTACGGGTCAAAGGTAATAGCATGAATAGAAT	2.5
TCATATAGGTAATATAGGTGAAAGTCGGCATCTA	0.281
